The record followed here is PubChem BioAssay (Tox21).

SMILES strings stand for the structures. Unmarked numbers belong to inactive results. Records with an inconclusive call do not appear. Activity calls are given as the source filed them. Unless noted, calls follow the shape of the full dose curve.

Assay [1] is described as follows: Nuclear factor erythroid 2-related factor 2/antioxidant responsive element (Nrf2/ARE) small molecule agonists: qHTS cell viability counter screen in human keratinocytes (AID 1919968; active = well fitted curve in the direction sought with a large enough effect in the repeat runs; an effect the other way counts as inactive or inconclusive; also: nearly all actives have a fitted effect of over 55% in size; also: potency is read from the fitted curve at half-maximal effect). In short, it runs like this:
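After a 5 h attachment period, ARE-reporter keratinocytes were dosed with compounds in DMSO and then cultured 23 h at 37 C. Cell viability came from CellTiter-Fluor signal read after a further 1 h.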
Background: Quantitative high-throughput screening tests each substance at several concentrations.

Assay [2] is described as follows: Nuclear factor erythroid 2-related factor 2/antioxidant responsive element (Nrf2/ARE) small molecule agonists: luciferase reporter gene qHTS assay in human keratinocytes (AID 1919969). Also: nearly all actives have a fitted effect of over 35% in size.
Assay [3] has as its target Gonadotropin-releasing hormone receptor (Homo sapiens) (UniProt P30968). Briefly: Human gonadotropin-releasing hormone receptor (GnRHR) small molecule agonists, calcium flux assay in GnRHR-HEK293 cells (AID 1920063). Also: nearly all actives have a fitted effect of over 35% in size. An outline of the steps: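 We seeded human GnRHR-expressing HEK293 cells for 18 hours, loaded them with calcium dye for an hour at 37 C, added test compounds, and recorded fluorescence intensity kinetically for three minutes.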

The target in assay [4] is KiSS-1 receptor (Homo sapiens) (UniProt Q969F8). Briefly: Human kisspeptin (KISS1R) small molecule agonists, calcium flux assay in KISS1R-HEK293 cells (AID 1920064; active = well fitted curve in the direction sought with a large enough effect in the repeat runs; an effect the other way counts as inactive or inconclusive). In short, it runs like this:
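Kinetic calcium assay, 1 s sampling over 3 min at Ex/Em 480/540, in HEK293 cells engineered with human KISS1R; compounds delivered in DMSO after 1 h dye loading.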
(In general: Calcium flux is commonly read through the fluorescence of an indicator in the cells.)

A short description of assay [5]: G protein-coupled receptor (GPCR) small molecule agonists, calcium flux assay: HEK293 wild type cell line counter screen (AID 1920065). An outline of the steps: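 Calcium-sensitive dye, loaded 1 h at 37 C into cells cultured 18 h, reports compound-evoked calcium release as fluorescence (Ex/Em 480/540), measured over 3 min. Agonist mode; 15-point titrations, triplicate.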

Assay [6] in a line: p53 small molecule agonists, cell-based qHTS assay with human liver microsomes: qHTS cell viability counter screen (AID 1963579). Also: nearly all actives have a fitted effect of over 45% in size. Also: potency is read from the fitted curve at half-maximal effect. An outline of the steps: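 Viability of p53RE-bla cells is measured as CellTiter-Glo luminescence following a 16 h, 37 C incubation with compound, liver microsomes from human donors and NADPH.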
Assay [7] can be described thus: p53 small molecule agonists, cell-based qHTS assay with rat liver microsomes: qHTS cell viability counter screen (AID 1963580). Also: nearly all actives have a fitted effect of over 45% in size. Also: potency is read from the fitted curve at half-maximal effect. In short, it runs like this:
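p53RE-bla HCT-116 cells were exposed 16 h at 37 C to compounds with rat liver microsomes (0.5 mg/mL) and NADPH (0.5 mg/mL). Viability was measured in the same wells as ATP content by CellTiter-Glo luminescence.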

Assay [8] is described as follows: p53 small molecule agonists, cell-based qHTS assay: qHTS cell viability counter screen (AID 1963581). Also: nearly all actives have a fitted effect of over 45% in size. Also: potency is read from the fitted curve at half-maximal effect. An outline of the steps:
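Following 5 h attachment, HCT-116 p53RE-bla cells took up compound for 16 h at 37 C; the reporter was read with B/G FRET substrate (2 h RT), and viability then via CellTiter-Glo ATP luminescence.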

In assay [9] the target is 5-hydroxytryptamine receptor 2A (Homo sapiens) (UniProt P28223). Briefly: 5-hydroxytryptamine receptor 2A (HTR2A) small molecule antagonists, cell-based qHTS assay (AID 1963586). Also: nearly all actives have a fitted effect of over 45% in size. An outline of the steps: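 Antagonist-mode intracellular calcium assay: DOI (4 nM) added after 5 min compound pre-incubation at room temperature to dye-loaded HTR2A-CHO cells. Fluorescence followed for 3 min, sampled every second.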

The target is the same in assay [10]. Put plainly: 5-hydroxytryptamine receptor 2A (HTR2A) small molecule agonists, cell-based qHTS assay (AID 1963587). Also: nearly all actives have a fitted effect of over 30% in size. An outline of the steps: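 CHO cells stably expressing human HTR2A, plated 18 h, loaded with calcium dye 1 h at 37 C. Agonist mode: compounds added and intracellular calcium fluorescence recorded kinetically for 2 min at 1 sec intervals.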
The target in assay [11] is Muscarinic acetylcholine receptor M1 (Homo sapiens) (UniProt P11229). Briefly: Cholinergic receptor muscarinic 1 (CHRM1) small molecule antagonists, cell-based qHTS assay (AID 1963588). Also: nearly all actives have a fitted effect of over 40% in size. In short, it runs like this:
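CHRM1-CHO calcium-flux assay, antagonist mode. Cells were seeded 18 h, dye-loaded 1 h at 37 C and given compound for 5 min at RT, then acetylcholine was added at 50nM. FDSS fluorescence was read 3 min; 15 concentrations, three runs.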

The target is the same in assay [12]. Briefly: Cholinergic receptor muscarinic 1 (CHRM1) small molecule agonists, cell-based qHTS assay (AID 1963589). Also: nearly all actives have a fitted effect of over 35% in size. An outline of the steps:
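Measures agonist-induced intracellular calcium rise. Stable human CHRM1 CHO line, 1 h dye load at 37 C, compounds from DMSO, kinetic fluorescence read.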

Assay [13] in a line: cAMP Responsive Elements (CRE) small molecule antagonists, cell-based qHTS assay (AID 1963591; active = well fitted inhibition curve with a large enough effect in the signal ratio in the repeat runs, not every such curve was filed as active; the % refers to the signal ratio). In short, it runs like this: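 HEK293T cells carrying a CRE-driven beta-lactamase reporter receive compound and NKH477 (0.25 uM final) for 3 h. Fluorescence from LiveBLAzer B/G FRET substrate is read after 2 h at room temperature.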
The target in assay [14] is Beta-2 adrenergic receptor (Homo sapiens) (UniProt P07550). Put plainly: Adrenergic beta2 receptor (ADRB2) small molecule antagonists, cell-based qHTS assay (AID 1963592). Also: series mostly up to about 92 µM; nearly all actives have a fitted effect of over 50% in size. In short, it runs like this: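 Cells (CHO, stable ADRB2 overexpression) incubated 18-20hr at 37C; compounds added from DMSO; agonist mix (1nM isoproterenol, 100uM IBMX, 25uM Ro-20-1724) added; 0.5hr RT; d2-cAMP and anti-cAMP-cryptate added; 1hr RT; 665/615 nm read.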

In assay [15] the target is D(2) dopamine receptor (Homo sapiens) (UniProt P14416). Put plainly: Dopamine D2 receptor (DRD2) small molecule agonists, cell-based qHTS assay (AID 1963594). Also: nearly all actives have a fitted effect of over 35% in size. An outline of the steps:
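HEK293 cells stably expressing human DRD2, pre-treated with PDE inhibitor Ro20-1724 (0.1 mM final) and compound 10 min at room temperature, then stimulated with NKH477 (200nM […]) for 30 min. cAMP read by HTRF (665/620 nm).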

Assay [16] has the same target. Put plainly: Dopamine D2 receptor (DRD2) small molecule antagonists, cell-based qHTS assay (AID 1963595; active = well fitted inhibition curve with a large enough effect in the signal ratio in the repeat runs, with a control signal flat; the % refers to the signal ratio). In short, it runs like this: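 DRD2-HEK293; 0.1 mM Ro20-1724; cpd 10 min RT; NKH477 200 nM + quinpirole 12 nM, 30 min RT; HTRF cAMP (cAMP-d2/anti-cAMP cryptate), 665/620 nm ratio after 1 h.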
Assay [17] in a line: cAMP Responsive Elements (CRE) small molecule agonists, cell-based qHTS assay (AID 1963590). In short, it runs like this:
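A CRE-responsive beta-lactamase reporter in HEK 293T cells was used. Treatment ran 3 h at 37 C; detection used LiveBLAzer B/G FRET substrate for 2 h at room temperature.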

The target of assay [18] is Beta-2 adrenergic receptor (Homo sapiens) (UniProt P07550). Put plainly: Adrenergic beta2 receptor (ADRB2) small molecule agonists, cell-based qHTS assay (AID 1963593).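 Also: CHO cells stably overexpressing human ADRB2.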 An outline of the steps:
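CHO cells stably over-expressing ADRB2 were plated overnight at 37C, then dosed with compounds plus a stimulation mix containing 100uM IBMX and 25uM Ro-20-1724 for 0.5hr at room temperature. cAMP was measured by HTRF competition, 1hr.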
% is scaled to controls: 0 for no effect and ±100 for the full control effect.

Chain of 5-hydroxytryptamine receptor 2A (Homo sapiens) (P28223 whole entry, looked up): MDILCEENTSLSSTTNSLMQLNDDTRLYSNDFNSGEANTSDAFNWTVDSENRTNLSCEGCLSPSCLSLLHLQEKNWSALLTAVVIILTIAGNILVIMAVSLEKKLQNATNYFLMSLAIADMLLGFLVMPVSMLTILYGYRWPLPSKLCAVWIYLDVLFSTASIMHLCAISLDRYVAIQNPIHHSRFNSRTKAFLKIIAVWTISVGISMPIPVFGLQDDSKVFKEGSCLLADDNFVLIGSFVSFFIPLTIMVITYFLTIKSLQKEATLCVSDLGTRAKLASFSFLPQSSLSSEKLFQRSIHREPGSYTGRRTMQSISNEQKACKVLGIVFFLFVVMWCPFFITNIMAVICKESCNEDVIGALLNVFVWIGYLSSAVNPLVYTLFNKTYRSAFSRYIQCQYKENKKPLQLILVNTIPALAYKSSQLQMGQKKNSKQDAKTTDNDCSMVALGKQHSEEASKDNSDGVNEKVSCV
Chain of Beta-2 adrenergic receptor (Homo sapiens) (P07550 whole entry, looked up): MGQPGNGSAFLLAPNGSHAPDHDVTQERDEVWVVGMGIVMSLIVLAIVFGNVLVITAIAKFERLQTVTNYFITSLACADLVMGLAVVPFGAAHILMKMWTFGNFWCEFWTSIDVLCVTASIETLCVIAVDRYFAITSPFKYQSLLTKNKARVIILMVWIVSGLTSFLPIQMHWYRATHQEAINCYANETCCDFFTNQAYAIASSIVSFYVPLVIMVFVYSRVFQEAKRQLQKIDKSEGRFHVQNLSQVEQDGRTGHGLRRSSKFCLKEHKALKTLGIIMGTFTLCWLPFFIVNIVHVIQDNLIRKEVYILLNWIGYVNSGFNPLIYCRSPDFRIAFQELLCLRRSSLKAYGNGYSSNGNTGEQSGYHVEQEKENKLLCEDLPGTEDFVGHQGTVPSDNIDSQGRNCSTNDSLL
Chain of D(2) dopamine receptor (Homo sapiens) (P14416 whole entry, looked up): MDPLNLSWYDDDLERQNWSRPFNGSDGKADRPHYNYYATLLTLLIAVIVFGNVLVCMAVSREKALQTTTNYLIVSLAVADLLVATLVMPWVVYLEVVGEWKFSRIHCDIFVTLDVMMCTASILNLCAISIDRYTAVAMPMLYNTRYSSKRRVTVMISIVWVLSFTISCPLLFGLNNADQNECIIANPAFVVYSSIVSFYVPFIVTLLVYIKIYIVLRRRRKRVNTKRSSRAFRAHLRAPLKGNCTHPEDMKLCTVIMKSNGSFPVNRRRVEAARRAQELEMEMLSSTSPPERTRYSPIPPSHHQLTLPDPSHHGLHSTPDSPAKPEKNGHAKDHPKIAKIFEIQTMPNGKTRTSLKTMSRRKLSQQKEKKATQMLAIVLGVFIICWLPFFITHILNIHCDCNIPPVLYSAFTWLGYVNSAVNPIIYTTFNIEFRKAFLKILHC
Chain of Muscarinic acetylcholine receptor M1 (Homo sapiens) (P11229 whole entry, looked up): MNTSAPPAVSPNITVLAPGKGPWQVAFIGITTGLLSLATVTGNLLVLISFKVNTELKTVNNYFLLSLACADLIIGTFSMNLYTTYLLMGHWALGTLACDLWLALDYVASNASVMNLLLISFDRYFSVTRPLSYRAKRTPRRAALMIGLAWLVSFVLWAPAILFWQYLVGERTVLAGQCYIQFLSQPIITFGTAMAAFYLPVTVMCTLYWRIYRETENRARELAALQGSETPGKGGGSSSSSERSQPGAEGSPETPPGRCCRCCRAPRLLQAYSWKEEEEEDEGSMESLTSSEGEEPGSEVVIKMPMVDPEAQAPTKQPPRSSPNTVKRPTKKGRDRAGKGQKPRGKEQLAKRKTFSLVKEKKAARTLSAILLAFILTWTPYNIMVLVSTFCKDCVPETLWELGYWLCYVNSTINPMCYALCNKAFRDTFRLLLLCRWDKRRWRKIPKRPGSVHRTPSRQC
Chain of Gonadotropin-releasing hormone receptor (Homo sapiens) (P30968 whole entry, looked up): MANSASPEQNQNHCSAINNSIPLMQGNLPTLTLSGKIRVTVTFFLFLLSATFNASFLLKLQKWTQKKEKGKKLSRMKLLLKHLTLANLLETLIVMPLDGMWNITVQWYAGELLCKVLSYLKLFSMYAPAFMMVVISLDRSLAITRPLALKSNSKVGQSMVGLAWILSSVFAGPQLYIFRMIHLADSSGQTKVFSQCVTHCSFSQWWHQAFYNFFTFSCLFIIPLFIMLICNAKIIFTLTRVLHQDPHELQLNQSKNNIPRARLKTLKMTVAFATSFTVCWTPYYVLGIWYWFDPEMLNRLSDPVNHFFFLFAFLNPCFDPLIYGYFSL
Chain of KiSS-1 receptor (Homo sapiens) (Q969F8 whole entry, looked up): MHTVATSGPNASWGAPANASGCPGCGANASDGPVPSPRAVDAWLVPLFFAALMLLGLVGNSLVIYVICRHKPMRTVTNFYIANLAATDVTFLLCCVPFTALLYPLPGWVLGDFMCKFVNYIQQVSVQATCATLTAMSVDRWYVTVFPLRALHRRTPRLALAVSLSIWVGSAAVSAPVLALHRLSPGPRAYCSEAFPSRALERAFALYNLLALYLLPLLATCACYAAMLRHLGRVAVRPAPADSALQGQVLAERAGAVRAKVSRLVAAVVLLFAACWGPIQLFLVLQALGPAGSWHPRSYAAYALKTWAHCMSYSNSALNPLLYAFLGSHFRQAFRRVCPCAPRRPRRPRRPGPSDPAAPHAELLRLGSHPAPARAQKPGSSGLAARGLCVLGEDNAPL

Take `CCCC(=O)O[C@]1(C(=O)COC(=O)CC)CC[C@H]2[C@@H]3CCC4=CC(=O)CC[C@]4(C)[C@H]3[C@@H](O)C[C@@]21C`: the activity change, negative = cytotoxicity in assay [1] was -1.05% [at 19 µM]; in assay [6] it was 0.226% [at 13.5 µM]; in assay [7], 1.95% [at 13.5 µM]; in [8] it was -11% [at 13.5 µM]. For the same compound, the activity, positive = activation in assay [2] is -4.28% [at 19 µM]. For the same compound, in [3], the activity change is 1.71% [at 11.8 µM, hits give high values]. Further, the activation in assay [4] is -0.661% [at 15.8 µM]; in assay [5] it was -0.97% [at 11.8 µM]; in [10], 1.9% [at 15.9 µM]; in assay [12], 5.7% [at 15.8 µM]; in assay [15], 3.82% [at 19 µM]. The activity, negative = inhibition in [9] was -43.5% [at 12.7 µM]; in [11], 0.329% [at 12.6 µM]. The values for the activity change, negative = inhibition in [13], in assay [14] and in assay [16] were 0.328% [at 18.9 µM], 0.289% [at 19 µM] and -0.509% [at 18.9 µM], respectively.

For the compound `COc1ccc(Cc2cnc(N)nc2N)cc1OC`, the Potency entry in [1], in [2], in assay [3], in assay [4], in assay [5] and in assay [6] was “inactive” throughout. In addition, the Potency entry in assay [7], in assay [8], in assay [9], in assay [10], in assay [11] and in [12] was “inactive” in each case. Also, the Potency entry in assay [17], in [14], in assay [18], in assay [15] and in [16] was “inactive” throughout.

`CC(C)C(=O)OCCc1ccccc1`: the Potency result in [1], in [2], in [3], in assay [4], in assay [5] and in [6] was “inactive” throughout. For the same compound, the Potency entry in assay [7], in [8], in assay [9], in assay [10], in assay [11] and in assay [12] was “inactive” each time. Moreover, the Potency result in assay [13], in [14], in assay [18], in assay [15] and in [16] was “inactive” each time.

On to `N[C@@H](CCC(=O)O)C(=O)O`, for which the Potency entry in [1], in assay [2], in [3], in assay [4], in [5] and in [6] was “inactive” throughout. The Potency entry in [7], in [8], in assay [9], in assay [10], in [11] and in [12] was “inactive” throughout. The Potency result in assay [17], in assay [14], in assay [18], in assay [15] and in assay [16] was “inactive” in each case.

Consider `CCCCCCOC(=O)CCCCCCCC(=O)OCCCCCC`, for which the Potency result in assay [1], in assay [2], in assay [3], in assay [4], in [5] and in assay [6] was “inactive” throughout. Further, the Potency result in assay [7], in assay [8], in assay [9], in [10], in assay [11] and in assay [12] was “inactive” each time. Further, the Potency result in assay [13], in assay [14], in assay [18], in [15] and in [16] was “inactive” in each case.

As to `SC1CCCC1`, the Potency entry in assay [1], in assay [2], in assay [3], in [4], in assay [5] and in [6] was “inactive” throughout. In addition, the Potency entry in assay [7], in assay [8], in assay [9], in [10], in [11] and in [12] was “inactive” throughout. Moreover, the Potency entry in [13], in assay [14], in [15] and in [16] was “inactive” in each case.

As for `CCN(Cc1cccc(S(=O)(=O)O)c1)c1ccc(C(=C2C=CC(=[N+](CC)Cc3cccc(S(=O)(=O)O)c3)C=C2)c2ccc(O)cc2S(=O)(=O)[O-])cc1`, the Potency in assay [1] was 33.1 µM (active); in assay [6] it was 24.8 µM (active); in assay [7], 24.8 µM (active); in assay [8], 11.1 µM (active). The Potency result in assay [2], in assay [3], in assay [4], in [5], in [9] and in [10] was “inactive” each time. Besides, the Potency result in assay [11], in [12] and in assay [13] was “inactive” in each case.
